Measurements: a collection of fitness landscapes (doi:10.1016/j.celrep.2020.107928)
Whole data set: some 81,000 sequences, median “one-hybrid fitness for binding parS DNA” near -0.17, cut for the highest 2% near 0.51. The full list was thinned out, with the highest values kept by preference.

B1: Caulobacter ParB omega fusion; a variant is named by its letters at X, in order, B8GW30 (parent)
chain: MESVVVGEPGMSEGRRGLGRGLSALLGEVDAAPAQAPGEQLGGSREAPIEILQRNPDQPRRTFREEDLEDLSNSIREKGVLQPILVRPSPDTAGEYQIVAGERAWRAAQRAGLKTVPIMVRELDDLAVLEIGIIENVQRADLNVLEEALSYKVLMEKFERTQENIAQTIGKSXSHVANXMRLLXLPDEVQSYLVSGELTAXHARAIAAAADPVALAKQIIEGGLSVRETEALARKAPNLSAGKSKGGRPPRVKDTDTQALESDLSSVLGLDVSIDHRGSTGTLTITYATLEQLDDLCNRLTRGI

Variants of: B1
Assay: one-hybrid fitness for binding parS DNA (scaled: cognate 1, non-cognate 0); higher = stronger binding
Conditions: with parS DNA site
Method in brief: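 Selection: bacterial one-hybrid in E. coli USO, HIS3 reporter with the site 19 bp from the promoter, 48 hours at 37°C on M9-minus-histidine plus 0.1 mM IPTG and 5 mM 3-AT. Libraries were Caulobacter ParB with four randomised specificity codons, sequenced on Illumina before and after selection. Fitness is the rescaled log change in variant-to-wild-type read ratio, anchored to the cognate and non-cognate sites.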

| Variant | one-hybrid fitness for binding parS DNA |
| --- | --- |
| GPSG | ≤ 0.2 |
| TNDG | ≤ 0.2 |
| LTTC | ≤ 0.2 |
| SCLR | ≤ 0.2 |
| VNDE | ≤ 0.2 |
| FAPS | ≤ 0.2 |
| LNVW | ≤ 0.2 |
| RNEL | ≤ 0.2 |
| RLDY | 0.451 |
| RFRY | 0.533 |
| RSGY | 0.482 |
| RFDY | 0.443 |
| RSYY | 0.457 |
| RTGY | 0.593 |
| RFYY | 0.383 |
| RPGY | ≤ 0.2 |
| RLRY | 0.645 |
| RSDY | 0.352 |
| RLYY | 0.497 |
| RSRY | 0.55 |
| RRGE | ≤ 0.2 |
| LRQS | ≤ 0.2 |
| LLPK | ≤ 0.2 |
| ALSN | ≤ 0.2 |

| Variant | one-hybrid fitness for binding parS DNA |
| --- | --- |
| RPRY | ≤ 0.2 |
| RTLY | 0.495 |
| RTYY | 0.49 |
| RMYY | 0.483 |
| RIRY | 0.617 |
| RIYY | 0.475 |
| RCRY | 0.695 |
| RMIY | 0.467 |
| RMRY | 0.777 |
| RTRY | 0.828 |
| RCYY | 0.472 |
| RIAY | 0.484 |
| EDER | ≤ 0.2 |
| KRAT | ≤ 0.2 |
| DYVS | ≤ 0.2 |
| MMHG | ≤ 0.2 |
| SFLE | ≤ 0.2 |
| PRQV | ≤ 0.2 |
| RSNY | 0.496 |
| RTNY | 0.659 |
| RTDY | 0.437 |
| DVRM | ≤ 0.2 |
| RAHC | 0.983 |
| RACK | ≤ 0.2 |

| Variant | one-hybrid fitness for binding parS DNA |
| --- | --- |
| RARR | ≤ 0.2 |
| RAHY | 0.472 |
| RACR | ≤ 0.2 |
| RAHQ | ≤ 0.2 |
| RARK | ≤ 0.2 |
| RAWC | 0.927 |
| RAWQ | ≤ 0.2 |
| RACC | 0.962 |
| RAWF | 0.245 |
| RARC | 0.921 |
| CWYT | ≤ 0.2 |
| HLQT | ≤ 0.2 |
| YDQM | ≤ 0.2 |
| VCTK | ≤ 0.2 |
| QSGL | ≤ 0.2 |
| IVAE | ≤ 0.2 |
| SVEV | ≤ 0.2 |
| VAFA | ≤ 0.2 |
| TVDW | ≤ 0.2 |
| EQMM | ≤ 0.2 |
| RAYK | ≤ 0.2 |
| RALR | ≤ 0.2 |
| RAQP | ≤ 0.2 |
| RAYC | 0.99 |

| Variant | one-hybrid fitness for binding parS DNA |
| --- | --- |
| RALC | 0.968 |
| RAQH | 0.211 |
| RAQC | 0.987 |
| RASP | ≤ 0.2 |
| RASC | 0.973 |
| RASD | ≤ 0.2 |
| RALM | 0.34 |
| RAYF | 0.264 |
| WCQR | ≤ 0.2 |
| CHEL | ≤ 0.2 |
| DWAG | ≤ 0.2 |
| PWPN | ≤ 0.2 |
| IYAV | ≤ 0.2 |
| YPAT | ≤ 0.2 |
| WGPT | ≤ 0.2 |
| KAKV | ≤ 0.2 |
| PNIE | ≤ 0.2 |
| TVLI | ≤ 0.2 |
| CNIV | ≤ 0.2 |
| KLAN | ≤ 0.2 |
| DLHL | ≤ 0.2 |
| LCNK | ≤ 0.2 |
| PFMG | ≤ 0.2 |
| SAPW | ≤ 0.2 |

| Variant | one-hybrid fitness for binding parS DNA |
| --- | --- |
| DGTW | ≤ 0.2 |
| RGMT | 0.457 |
| RRMQ | ≤ 0.2 |
| RRMF | ≤ 0.2 |
| RSMT | 0.813 |
| RTMF | 0.245 |
| RKMY | 0.386 |
| RTMQ | 0.208 |
| RDMT | ≤ 0.2 |
| RTMT | 0.935 |
| RRMT | 0.6 |
| RKMF | ≤ 0.2 |
| RKMT | 0.824 |
| AQDS | ≤ 0.2 |
| QQQY | ≤ 0.2 |
| PPNS | ≤ 0.2 |
| GHCG | ≤ 0.2 |
| VYPW | ≤ 0.2 |
| TWKG | ≤ 0.2 |
| RFMT | 0.754 |
| RIMF | 0.247 |
| RIMT | 0.878 |
| RLMK | ≤ 0.2 |
| DFMT | ≤ 0.2 |

| Variant | one-hybrid fitness for binding parS DNA |
| --- | --- |
| RCMT | 0.921 |
| RPMT | ≤ 0.2 |
| REMT | ≤ 0.2 |
| RIMK | ≤ 0.2 |
| RLMQ | ≤ 0.2 |
| RLMT | 0.955 |
| RFMF | 0.245 |
| FHRK | ≤ 0.2 |
| ACEY | ≤ 0.2 |
| KYCS | ≤ 0.2 |
| TTLF | ≤ 0.2 |
| SFCW | ≤ 0.2 |
| HHQT | ≤ 0.2 |
| SRMA | ≤ 0.2 |
| QDSQ | ≤ 0.2 |
| KLPC | ≤ 0.2 |
| IKAG | ≤ 0.2 |
| HGIV | ≤ 0.2 |
| RMMF | 0.247 |
| RMMT | 0.874 |
| RAMN | 0.41 |
| RHMT | 0.87 |
| RAMT | 0.878 |
| RAMP | ≤ 0.2 |

| Variant | one-hybrid fitness for binding parS DNA |
| --- | --- |
| RHMR | ≤ 0.2 |
| RHML | ≤ 0.2 |
| RMMK | ≤ 0.2 |
| MMTS | ≤ 0.2 |
| SEPR | ≤ 0.2 |
| ENLY | ≤ 0.2 |
| PAVK | ≤ 0.2 |
| IFRK | ≤ 0.2 |
| PDML | ≤ 0.2 |
| THSD | ≤ 0.2 |
| RTQN | 0.442 |
| RTCC | 0.959 |
| RTCN | 0.451 |
| RTQP | ≤ 0.2 |
| RTDK | ≤ 0.2 |
| RTWC | 0.985 |
| RTWM | 0.381 |
| RTWR | 0.207 |
| RTDC | 0.887 |
| RTQC | 0.974 |
| RTCD | ≤ 0.2 |
| RTDQ | ≤ 0.2 |
| QNHE | ≤ 0.2 |
| TINS | ≤ 0.2 |

| Variant | one-hybrid fitness for binding parS DNA |
| --- | --- |
| DDHK | ≤ 0.2 |
| RPGE | ≤ 0.2 |
| IIHE | ≤ 0.2 |
| QARI | ≤ 0.2 |
| NTRC | ≤ 0.2 |
| RTHC | 0.978 |
| RTRC | 0.826 |
| RTGC | 0.955 |
| RTNC | 0.914 |
| RTNP | ≤ 0.2 |
| RTNM | 0.301 |
| RTHR | ≤ 0.2 |
| RTGK | ≤ 0.2 |
| RTRR | ≤ 0.2 |
| RTHF | 0.277 |
| RTGQ | ≤ 0.2 |
| TEQT | ≤ 0.2 |
| PSDC | ≤ 0.2 |
| TTIK | ≤ 0.2 |
| QTTK | ≤ 0.2 |
| EMYT | ≤ 0.2 |
| YMPG | ≤ 0.2 |
| QGVI | ≤ 0.2 |
| THDM | ≤ 0.2 |

| Variant | one-hybrid fitness for binding parS DNA |
| --- | --- |
| QTRR | ≤ 0.2 |
| WHQG | ≤ 0.2 |
| HQDG | ≤ 0.2 |
| SMLR | ≤ 0.2 |
| LTRA | ≤ 0.2 |
| KPYW | ≤ 0.2 |
| DMSV | ≤ 0.2 |
| RTYN | 0.424 |
| RTLH | 0.232 |
| RTYC | 0.982 |
| RTSC | 0.969 |
| RTYH | 0.266 |
| RTLC | 0.982 |
| RTSP | ≤ 0.2 |
| RTLP | ≤ 0.2 |
| RTSH | ≤ 0.2 |
| CTCV | ≤ 0.2 |
| NAVT | ≤ 0.2 |
| MEVR | ≤ 0.2 |
| QGIP | ≤ 0.2 |
| IPHS | ≤ 0.2 |
| RSLS | 1.01 |
| RSLD | ≤ 0.2 |
| RPLS | ≤ 0.2 |

| Variant | one-hybrid fitness for binding parS DNA |
| --- | --- |
| RSLN | 0.443 |
| RCLH | 0.258 |
| RCLS | 1.04 |
| TPGP | ≤ 0.2 |
| ASSQ | ≤ 0.2 |
| LTSY | ≤ 0.2 |
| PADA | ≤ 0.2 |
| RMKH | 0.24 |
| RMVN | 0.422 |
| RMKS | 0.832 |
| RMVD | ≤ 0.2 |
| RMKN | 0.432 |
| RMVS | 1.04 |
| LRAY | ≤ 0.2 |
| TDIK | ≤ 0.2 |
| RAKF | 0.385 |
| WVHG | ≤ 0.2 |
| RCEL | ≤ 0.2 |
| THTA | ≤ 0.2 |
| PWVT | ≤ 0.2 |
| RVML | ≤ 0.2 |
| RVMT | 0.885 |
| RVMN | 0.388 |
| RVMM | 0.287 |

| Variant | one-hybrid fitness for binding parS DNA |
| --- | --- |
| RVMG | 0.971 |
| RVMF | 0.243 |
| RVMC | 0.95 |
| RVMH | ≤ 0.2 |
| RVMP | ≤ 0.2 |
| RVMY | 0.455 |
| RVMS | 0.997 |
| RVMD | ≤ 0.2 |
| KMVW | ≤ 0.2 |
| WMRR | ≤ 0.2 |
| ALEF | ≤ 0.2 |
| ADCS | ≤ 0.2 |
| VPDS | ≤ 0.2 |
| RAKA | 0.737 |
| AAKA | ≤ 0.2 |
| RAVA | 0.542 |
| VWKI | ≤ 0.2 |
| LDDF | ≤ 0.2 |
| EYSA | ≤ 0.2 |
| RYLA | 0.608 |
| RYWA | 0.554 |
| DYKA | ≤ 0.2 |
| NYLA | ≤ 0.2 |
| RYSA | 0.535 |

| Variant | one-hybrid fitness for binding parS DNA |
| --- | --- |
| RYVA | 0.508 |
| NYSA | ≤ 0.2 |
| RYKA | 0.793 |
| LTIQ | ≤ 0.2 |
| LMSQ | ≤ 0.2 |
| GCEC | ≤ 0.2 |
| QYSE | ≤ 0.2 |
| MSRC | ≤ 0.2 |
| RYGA | 0.539 |
| RYIA | 0.496 |
| SYQA | ≤ 0.2 |
| RYRA | 0.727 |
| AYGA | ≤ 0.2 |
| PYQA | ≤ 0.2 |
| RYHA | 0.545 |
| SYGA | ≤ 0.2 |
| NYRA | ≤ 0.2 |
| RYQA | 0.562 |
| KHQR | ≤ 0.2 |
| QHCK | ≤ 0.2 |
| PRPC | ≤ 0.2 |
| YWNN | ≤ 0.2 |
| YYMS | ≤ 0.2 |
| ILCT | ≤ 0.2 |

| Variant | one-hybrid fitness for binding parS DNA |
| --- | --- |
| TTSA | ≤ 0.2 |
| RYYA | 0.522 |
| RYCA | 0.46 |
| RYPA | 0.212 |
| TDNY | ≤ 0.2 |
| RGNS | 0.862 |
| RGND | ≤ 0.2 |
| RGDP | ≤ 0.2 |
| RGDS | 0.551 |
| RGNP | ≤ 0.2 |
| RGDN | ≤ 0.2 |
| NNTG | ≤ 0.2 |
| LAFI | ≤ 0.2 |
| TKPY | ≤ 0.2 |
| ASRG | ≤ 0.2 |
| TAAN | ≤ 0.2 |
| VRSP | ≤ 0.2 |
| TLKS | ≤ 0.2 |
